# Reference: PubChem BioAssay AID504710 (Sanford-Burnham Center for Chemical Genomics, 2011)
# Several values for one entry are separate records, joined by “and”; a condition that tells them apart may be missing. Equal values may be shown once. Activity calls are given as the source filed them.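 How the source made its calls: active means inhibition reaching about 16% in any single replicate (limit read from the data); inactive means the rest.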
# Molecular target: Hexokinase HKDC1 (Homo sapiens) (UniProt Q2TB90)
# Sequence (Q2TB90 whole entry, looked up): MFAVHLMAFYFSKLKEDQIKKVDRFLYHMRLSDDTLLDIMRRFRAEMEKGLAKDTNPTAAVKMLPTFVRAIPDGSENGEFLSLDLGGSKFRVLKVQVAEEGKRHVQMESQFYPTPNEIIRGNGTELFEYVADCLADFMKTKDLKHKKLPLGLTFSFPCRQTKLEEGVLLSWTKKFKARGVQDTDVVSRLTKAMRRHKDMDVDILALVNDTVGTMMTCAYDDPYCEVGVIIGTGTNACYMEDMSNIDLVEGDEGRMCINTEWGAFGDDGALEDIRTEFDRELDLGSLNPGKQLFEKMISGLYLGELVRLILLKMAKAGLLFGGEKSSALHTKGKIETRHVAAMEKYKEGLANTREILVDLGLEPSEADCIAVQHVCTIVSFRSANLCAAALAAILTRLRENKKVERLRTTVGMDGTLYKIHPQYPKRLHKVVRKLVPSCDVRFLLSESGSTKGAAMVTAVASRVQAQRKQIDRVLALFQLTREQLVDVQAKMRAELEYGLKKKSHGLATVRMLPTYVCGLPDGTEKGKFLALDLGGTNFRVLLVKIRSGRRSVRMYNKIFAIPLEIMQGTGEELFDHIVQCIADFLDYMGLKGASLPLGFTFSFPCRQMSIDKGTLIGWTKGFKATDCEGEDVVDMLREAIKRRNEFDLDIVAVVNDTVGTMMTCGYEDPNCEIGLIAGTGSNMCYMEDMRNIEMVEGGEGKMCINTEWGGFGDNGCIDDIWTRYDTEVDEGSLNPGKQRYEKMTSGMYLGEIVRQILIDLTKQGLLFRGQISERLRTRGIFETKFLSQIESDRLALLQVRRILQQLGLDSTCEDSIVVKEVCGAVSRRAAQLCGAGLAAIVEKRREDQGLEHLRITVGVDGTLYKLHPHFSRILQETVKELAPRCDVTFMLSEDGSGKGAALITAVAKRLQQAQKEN
# Assay: compounds lowering human HKDC1 activity – biochemical, single concentration, confirmation (AID 504710)
# Conditions: recombinant HKDC1, G6PDH/diaphorase/resazurin fluorescence; at 20 µM; hits give high values
row,SMILES,inhibition
1,CCCc1nc2oc3c(OC)ncnc3c2c2c1COC(C)(C)C2,42.4% (active)
2,COc1ccc(/C=C/C(=O)NC(=S)NNC(=O)c2cnccn2)cc1,-58.3% (inactive)
3,COc1ccc(NC(=O)CSc2ccc(-c3ccco3)nn2)cc1OC,44% (active)
4,CC(=NNC(=S)N1CC2CCC(CC2)C1)c1ccncn1,-61.4% (inactive)
5,Cc1ccc(S(=O)(=O)/N=C2/C=C(Sc3ncn[nH]3)C(=O)c3ccccc32)cc1,63.3% (active)
6,Cc1ccc(N=Nc2ccc(O)c3ncccc23)cc1C,-40.4% (inactive)
7,CC(=NNC(=S)N1CC2CCC(CC2)C1)c1cccc(C)n1,-51.9% (inactive)
8,Oc1ccc(/C=N/NC(=S)Nc2cccnc2)c(O)c1,14.6% (active)
9,Cc1cc(C)c(S(=O)(=O)Nc2cc(SCC(=O)O)c(O)c3ccccc23)cc1C,41.5% (active)
10,O=C1C(Nc2ccccc2)=C/C(=N/S(=O)(=O)c2cccs2)c2ccccc21,65% (active)
11,CC(C)Nc1nnc(SCC(=O)Nc2ccc3c(c2)C(=O)c2ccccc2C3=O)s1,53.5% (active)
12,O=C(CSc1nnc(CCCN2C(=O)c3cccc4cccc(c34)C2=O)n1-c1ccccc1)N1CCCCC1,48.3% (active)
13,COc1cc(N=c2ssnc2Cl)c(OC)cc1Cl,-58.8% (inactive) and -56.9% (inactive)
14,Oc1ccc(O)c(Cc2nc3ccccc3[nH]2)c1,56% (active)
15,O=[N+]([O-])c1ccc(NN=Cc2ccc(O)cc2O)nc1,50.8% (active)
16,CCOC(=O)c1c(C)[nH]c(C2=NNC(=Nc3ccc(OCC)cc3)SC2)c1C,-122% (inactive)
17,Nc1nc(-c2cccc(Br)c2)cs1,-40.6% (inactive)
18,CCc1ccc(S(=O)(=O)/N=C2\C=C(Nc3cccc(C(=O)O)c3)C(=O)c3ccccc32)cc1,64.8% (active)
19,C=CCN1C=C2C(=O)C(C)(OC(=O)CCC(=O)OC)C(=O)C(Br)=C2C=C1c1ccc(OC)cc1 (configuration not stated),57.5% (active)

row,SMILES,inhibition
1,CN(C)c1ccc(Cc2cc3c(O)ccc(O)c3cc(Cc3ccc(N(C)C)cc3)c2=O)cc1,44.7% (active)
2,CCCc1nc2oc3c(NCC4CCCO4)ncnc3c2c2c1COC(C)(C)C2 (configuration not stated),28.9% (active)
3,CCOC(=O)CSc1nc2ccc(C)cc2n2cnnc12,63.8% (active)
4,CCN(CC)c1ccc2c(c1)oc(=O)c1c(Cl)cc(=O)oc12,47.7% (active)
5,C[N+](C)(CCCCCC[N+](C)(C)CCCN1C(=O)c2cccc3cccc(c23)C1=O)CCCN1C(=O)c2cccc3cccc(c23)C1=O,-82% (inactive)
6,COC(=O)c1ccc(NCc2cc(O)ccc2O)cc1,65.1% (active)
7,O=C1C(Cl)=C(NCCc2ccccc2)C(=O)c2ccccc21,59.5% (active)
8,O=C1C(Cl)=C(N2CCCCC2)C(=O)C(Cl)=C1c1cnc(N2CCCCC2)s1,49.4% (active)
9,CCOC(=O)c1c(NC(=O)CSc2nnnn2-c2ccc(OC)cc2)sc(C)c1C,-42.3% (inactive)
10,Cc1[nH]c2ccccc2c1C1=CC(=O)C=CC1=O,52.9% (active)
11,CCOc1ccc2c(c1)C(NC(C)=O)C(=O)N2CCN1CCOCC1 (configuration not stated),60.9% (active)
12,CCn1cc(C(=O)NCc2ccc3c(c2)OCO3)c2cc(OC)c(OC)cc2c1=O,45.9% (active)
13,CCC(c1ccccc1)C(CC)c1cc(O)c(O)c(O)c1 (configuration not stated),35.8% (active)
14,C=CCn1nc([N+](=O)[O-])nc1Sc1cccc2cccnc12,-52.4% (inactive)
15,COc1ncnc2c1oc1nc(C(C)C)c3c(c12)CC(C)(C)OC3,43.5% (active)
16,COC(=O)Cn1c2ccc(F)cc2c2nc(C)sc21,-90.4% (inactive)
17,CC(=O)NC1C(=O)N(CCN2CCOCC2)c2ccc(Br)cc21 (configuration not stated),61% (active)
18,NC(=O)C1CCN(C2=C(Cl)C(=O)c3ccccc3C2=O)CC1,73% (active)
